# Compound activity: PubChem, National Center for Advancing Translational Sciences (NCATS)
# Tau fibril ThT: blocks human tau fibril formation measured by thioflavin T. P10636. recombinant tau K18 P301L, heparin-induced fibrillization, ThT fluorescence. Potency, µM (titrated, usually from 57.4 µM), inactives show top-dose activity, negative = inhibition, usual class: inhibitors. 270,000 tested, 2.1% active. AID 1460; further: potency means the concentration at half of the fitted maximal effect; nearly all actives have a fitted effect of over 55% in size
# Target sequence (P10636 561-689 P618L limits assumed): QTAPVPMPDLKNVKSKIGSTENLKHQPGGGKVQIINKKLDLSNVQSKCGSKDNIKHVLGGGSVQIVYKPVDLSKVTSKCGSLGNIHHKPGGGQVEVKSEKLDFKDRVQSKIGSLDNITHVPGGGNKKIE
#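 K18 P301L tau (15 uM + 0.24 uM Alexa 594-tagged), heparin 20 uM, NaOAc pH 7, 6 h 37 C; ThT 30 uM, 1 h RT, ex 450/em 510 nm.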
# Tau FP inhib: blocks human tau fibril formation measured by polarization; K18 P301L tau heparin fibrillization, Alexa594 FP, 6 h; Potency, µM (top dose mostly 57.7 µM), inactives show at the highest dose activity, negative = inhibition, actives largely listed as inhibitors; 280,000 tested, 0.39% active; further: potency means the concentration at half of the fitted maximal effect; nearly all actives have a fitted effect of over 55% in size
#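 Quantitative HTS format: compounds meet 15 uM recombinant K18 P301L tau and Alexa 594-tau tracer in 100 mM sodium acetate pH 7; 20 uM heparin triggers fibrillization at 37 C over 6 hr; FP gives the signal.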
# KDM4E inh: JMJD2E (human) inhibition | JMJD2E catalytic domain, FDH-coupled NADH fluorescence (FDH is formaldehyde dehydrogenase) | Potency, µM (doses to about 57.1 µM), for the others: at the top dose activity change, negative = inhibition, actives largely listed as inhibitors | AID 2147 | 230,000 tested, 1.6% active; active means well fitted inhibition curve with a large enough effect, not every such curve was filed as active; inconclusive means small, poorly fitted or top-dose-only effect, or another doubt; inactive means no such curve, though single readings can be large or run the other way;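 further: potency means the concentration at half of the fitted maximal effect; 0% = wells with enzyme and -100% = buffer wells without enzyme; nearly all actives have a fitted effect of over 50% in size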
# Target sequence (B2RXH2 1-337 limits assumed): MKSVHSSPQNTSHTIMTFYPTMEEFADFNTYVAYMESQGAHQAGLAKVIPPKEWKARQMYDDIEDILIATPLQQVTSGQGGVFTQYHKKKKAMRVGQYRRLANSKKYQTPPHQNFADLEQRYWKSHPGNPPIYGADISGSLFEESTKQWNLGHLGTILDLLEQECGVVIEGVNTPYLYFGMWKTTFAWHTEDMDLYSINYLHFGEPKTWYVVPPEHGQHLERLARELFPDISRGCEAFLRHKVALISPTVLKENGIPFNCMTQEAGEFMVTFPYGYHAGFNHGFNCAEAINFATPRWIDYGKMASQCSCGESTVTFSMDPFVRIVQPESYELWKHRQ
# PNC inhibitor: perinucleolar compartment assembly inhibition | PC3M PTB-GFP, PNC prevalence imaging, 16 h; stronger effect = lower value | activity change (PNC), negative = inhibition, % at 10 µM | 140,000 tested, 3.1% active;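 active means readout at or below -70, meaning at least 70% loss of cells showing the perinucleolar compartment, a nuclear body marking cancer cells; inconclusive means readout between -30 and a set limit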;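 further: plate controls were DMSO wells for no effect and camptothecin positive control wells for full effect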
#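 Compounds are pinned in duplicate onto adhered PC3M cells stably expressing GFP-tagged PTB and incubated 16 h at 37 C. Cells are then fixed, nuclei stained with Hoechst, and PNC-positive cells counted.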
# NPSR antag: antagonists of human neuropeptide S receptor cAMP signaling | Q6W5P4 | CHO-NPSR cells, cAMP TR-FRET, antagonist mode | Potency, µM (titrated, usually from 38.3 µM), without a hit: at the highest dose activity change, negative = inhibition, hits mostly inhibitors | 220,000 tested, 1% active | AID 1461; further: potency means the concentration at half of the fitted maximal effect; nearly all actives have a fitted effect of over 50% in size
# Tau fluor counter: counter-screen for tau fibril formation inhibitors; tau K18 P301L (four-repeat tau fragment) Alexa594 fluorescence, heparin fibrillization; Potency, µM (titrated, usually from 57.7 µM), for inactives: at the top dose activity change, negative = decrease; 280,000 tested, 0.93% active; AID 1463; further: potency means the concentration at half of the fitted maximal effect; nearly all actives have a fitted effect of over 55% in size
#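 Human K18 P301L tau (15 uM unlabeled plus 0.24 uM Alexa 594-labeled, final) in 100 mM sodium acetate pH 7 was mixed with compound and 20 uM heparin and incubated 6 hr at 37 C.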
# An asterisk follows results filed as active; ? = inconclusive; nt = no result shown; [ ] = remark or other dose. The list is not random: actives were taken first. Their share in the collection is about 5.1%. Unless noted, the call rests on the fitted dose curve; in most records, active means well fitted curve in the direction sought with a large enough effect; inconclusive means small, poorly fitted or top-dose-only effect, or another doubt; inactive means no such curve, though single readings can be large; an effect the other way counts as inactive or inconclusive. Unless noted, on the % scale 0 is the no-effect control and ±100 the full control effect.
SMILES,Tau fibril ThT,Tau FP inhib,KDM4E inh,PNC inhibitor,NPSR antag,Tau fluor counter
O=C(NCCNC(=O)c1cc(OCC(F)(F)F)ccc1OCC(F)(F)F)Nc1ccc(Cl)cc1,16.8%,?,13.0%,32.6,-16.2%[46.1 µM],-26.4%
Cc1ccccc1C(=O)Nc1ccc2nc(Nc3cccc(C(F)(F)F)c3)cc(C)c2c1,-22.8%,?,nt,nt,nt,5.62µM*[quencher]
CCOC(=O)c1[nH]c2c(c1C)C(=O)CC(c1ccco1)C2 (stereo not given),-12.0%,-5.4%,-24.5%,-108.4*,?,4.0%
CC(Oc1ccc(Cl)cc1Cl)c1nc(-c2ccc(NC(=O)c3cccnc3)cc2)no1 (stereo not given),-8.8%,15.8µM*,-1.0%,?,?,?
COc1cc(OC)c(OC)cc1/C=N/NC(=O)c1cc(-c2cccn2C)n[nH]1,12.6µM*,10.9%,?,68.3,-14.0%[46.1 µM],?
COc1ccc(C(C)=O)cc1CSc1nc(Nc2ccc(F)c(F)c2)c2ccccc2n1,8.4%,1.0%,nt,nt,nt,-14.2%
COc1ccc(Nc2nnc(-c3cc4c(ccc5ccccc54)oc3=O)s2)cc1,5.01µM*,3.1%,nt,nt,nt,?
CS(=O)(=O)n1nc(-c2ccc(Cl)cc2)nc1N,-13.4%,-10.9%,?,nt,-6.8%,-14.6%
COC(=O)C1=C(C(=O)OC)SC2(S1)C(C(=O)OC)=C(C(=O)OC)SC1=C2c2cc(C)ccc2NC1(C)C,12.6µM*,?,-9.2%,5.1,-23.5%[46.1 µM],?
COc1ccc(/C=C(\C#N)c2nc3ccccc3c(=O)[nH]2)cc1OC,-14.4%,-7.0%,nt,nt,nt,-9.7%
O=C(Cc1cccc2ccccc12)NN1C(=O)CSC1=S,?,-7.4%,-3.6%,nt,17.2%,-7.0%
Cc1cc2c(c(=O)o1)C(c1ccc([N+](=O)[O-])o1)C(C#N)=C(N)O2 (stereo not given),14.1µM*,?,?,nt,-4.0%,-25.2%
CCOc1ccccc1CNC(=O)c1cn(-c2ccc(OC)cc2)c(=O)c2ccccc12,?,5.1%,nt,nt,nt,-6.4%
COc1ccc(NC(=O)O/N=C2/CCCc3ccc(OC)cc32)cc1,14.1µM*,?,?,?,-13.7%[46.1 µM],?
O=C(Nc1ccc(N2CCOCC2)cc1)Nc1ccc2nc(-c3ccco3)c(-c3ccco3)nc2c1,8.5%,-2.6%,-2.7%,316.7,-12.8%[46.1 µM],6.3%
C[C@H](NC(=O)Cn1cncn1)c1ccccc1,4.9%,10.9%,5.7%,-100.0*,-1.3%[46.1 µM],13.2%
O=C(CN1C(=O)COc2ccc(S(=O)(=O)N3CCOCC3)cc21)NCc1ccc(Cl)cc1,4.8%,-7.6%,nt,nt,nt,-12.3%
CCCS(=O)(=O)c1nnnn1-c1cccc(OC)c1,3.3%,-1.4%,1.8%,-4.8,10µM*,14.0%
COc1ccc(NCc2ccc([N+](=O)[O-])s2)c(OC)c1,?,?,10µM*,43.1,-3.5%,?
COc1ccccc1NC(=O)C1CCN(S(=O)(=O)c2cn(C)cn2)CC1,4.3%,0.4%,nt,nt,nt,7.1%
COc1cccc(CS(=O)(=O)c2nnnn2-c2ccccc2)c1,?,-2.6%,2.0%,nt,nt,-8.1%
Oc1ccc2oc3c(c2c1C=NCc1ccncc1)CCCC3,15.8µM*,?,?,nt,?,?
CC(=O)Oc1ccc(C(=O)Cc2ccc3ccccc3n2)c(O)c1C,1.41µM*,0.6%,-4.6%,?,0.0%,-15.0%
CC(c1ccccc1)N1CNc2c(c(=O)n(C)c(=O)n2C)C1 (stereo not given),14.6%,-3.7%,-17.9%,?,-22.7%[46.1 µM],11.7%
O=C1NC(=S)S/C1=C\c1cc2ccccc2nc1N1CCCCC1,14.1µM*,7.4%,-14.9%,nt,21.1%[7.67 µM],?
SMILES,Tau fibril ThT,Tau FP inhib,KDM4E inh,PNC inhibitor,NPSR antag,Tau fluor counter
CNCc1ccccc1Sc1ccc(O)c(O)c1,3.98µM*,8.91µM*,14.1µM*,4.9,-13.6%,?
CCCCN(CCCC)CC(O)Cn1cc(/C=C/C(=O)c2ccccc2)c2ccccc21 (stereo not given),?,-6.9%,nt,nt,nt,?
CN(C(=O)Cn1nnc(-c2ccc(S(C)(=O)=O)cc2)n1)c1ccccc1,3.8%,-1.4%,nt,nt,nt,-2.6%
Cc1nn(-c2ccccc2Cl)c(Cl)c1/C=N/Nc1nc2ccccc2s1,-1.9%,4.3%,6.3%,-82.6*,-34.3%,-10.2%
COc1cc(/C=C/C(=O)OCC(=O)NC(=O)NC(C)C)ccc1OCC#N,0.6%,-9.3%,?,-85.1*,8.8%,0.3%
CCOc1cccc2cc(S(=O)(=O)c3ccccc3F)c(=O)oc12,2.2%,-5.0%,nt,nt,nt,-5.4%
CSc1cccc(Nc2cc(C(=O)NCCc3ccc(Cl)cc3)c3ccccc3n2)c1,-11.5%,?,nt,nt,nt,3.55µM*[quencher]
COc1ccc(/C=N/Nc2ccccc2)cc1Cn1nc(C)c([N+](=O)[O-])c1C,?,?,6.9%,-97.9*,-18.7%[46.1 µM],?
COc1ccc2nc(N3C(=O)/C(=C/c4ccc(Cl)cc4)NC3=S)sc2c1,1.12µM*,0.0%,1.7%,15.7,10.8%,-11.2%
CCCCCn1c(=O)[nH]c2cc(C(=O)NCc3ccc(F)cc3)ccc2c1=O,-4.1%,-10.0%,nt,nt,nt,-0.1%
COc1ccc(-c2nn(-c3cccc([N+](=O)[O-])c3)c3c2cnc2cc4c(cc23)OCO4)cc1,2.2%,-2.0%,nt,nt,nt,-0.4%
CCCCNC(=S)N/N=C/c1ccc(OCC(=O)Nc2c(C)cc(C)cc2C)c(OC)c1,2.0%,2.5%,-10.1%,-81.9*,0.4%,-4.5%
Cc1[nH]n(-c2ccc([N+](=O)[O-])cc2)c(=O)c1C=NCC1CCCO1 (stereo not given),-16.9%,1.8%,-1.7%,nt,8.4%,-7.1%
COc1cccc([C@@H]2Oc3ccc(OC)cc3C[C@H]2OC(=O)Nc2cc(OC)c(OC)c(OC)c2)c1,-4.3%,-2.6%,10.4%,nt,nt,?
CCC(C)NS(=O)(=O)c1ccc(N2CCCCS2(=O)=O)cc1 (stereo not given),-4.9%,-7.0%,nt,nt,nt,-8.4%
CCN(CC)c1ccc(CN(C(=O)c2cc(=O)c3ccccc3o2)C2CCS(=O)(=O)C2)cc1 (stereo not given),-12.5%,-1.4%,nt,nt,nt,-22.8%
Cc1nc(-c2ccccc2)c(-c2ccccc2)[nH]1,-5.7%,3.2%,?,-23.4,3.4%,-10.8%
C/C(=N\NC(=O)c1ccc(N/N=C(\C)c2ccc(O)cc2)cc1)c1ccc(O)cc1,3.16µM*,?,?,nt,?,15.8µM*[quencher]
CCc1ccc(-n2c(N3CCN(c4cccc(C)c4C)CC3)nc3ccccc3c2=O)cc1,-15.8%,-7.4%,nt,nt,nt,-14.9%
NC(=S)n1[nH]c(-c2ccc([N+](=O)[O-])cc2)c(N=Nc2cccc(Cl)c2)c1=O,12.6µM*,6.4%,-7.1%,nt,-46.4%,14.1µM*[quencher]
O=C(Nc1ccc(N2CCOCC2)c2nonc12)C1CCCC1,?,?,-10.0%,-8.2,-25.1%[46.1 µM],-17.2%
